Data published in PubChem BioAssay (NCATS).
Inconclusive results are not listed. The source made the active and inactive calls. Calls follow the shape of the dose curve; as a rule, active = well fitted curve in either direction with a large enough effect (not every such curve was filed as active); inconclusive = small, poorly fitted or top-dose-only effect, or another doubt; inactive = flat fitted curve, though single readings scatter.
% is scaled to controls: 0 for no effect and ±100 for the full control effect.

Assay: NFAT Signaling Pathway (AID 444);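 also: carbachol stimulus at about its EC50 of 1 µM final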
Conditions: Jurkat NFAT-bla M1, carbachol, beta-lactamase ratio, 5 h; at 17.2 µM (top of the series) unless noted
Method in brief: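 Read-out: CCF4 FRET ratio (460 nm/530 nm) after 1 h RT dye loading, used for %activity and AC50 from titration series. Cells: Jurkat NFAT-β-lactamase/M1 line, treated with compound plus 1 uM carbachol for 5 h, 37 °C.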
With `Cc1ccc(-n2ncc3c(NCCCN4CCCC4=O)ncnc32)c(C)c1` the activity change, negative = inhibition was 11.5% (inactive).
With `CCOC(=O)c1cc(C)n(-c2ccc(OC)c(OC)c2)c1C` the activity change, negative = inhibition was -1.46% (inactive).
For `CCNC(=O)N(C(=O)NCC)n1c(C)nnc1C`, the activity change, negative = inhibition was -11.9% (inactive).
For `COc1ccc(/C(O)=C2/C(=O)C(=O)N(CCCN(C)C)C2c2ccco2)cc1Cl` (stereo not drawn), the activity change, negative = inhibition was -5.99% (inactive).
For `Cc1cc(=O)oc(C)c1C(=O)NCCC1=CCCCC1`, the activity change, negative = inhibition was -27.5% (inactive).
In the case of `CCCC(CCC(=O)Nc1ccc(C(=O)OC)cc1)C(=O)O` (stereo not drawn), the activity change, negative = inhibition is reported as -16.6% (inactive).
In the case of `c1ccc(-n2c(Cc3cccnc3)nc3cnccc32)cc1`, the activity change, negative = inhibition is reported as 15.3% (inactive).
With `COc1cccc(C2/C(=C(/O)c3cnn(-c4ccccc4)c3C)C(=O)C(=O)N2CCN(C)C)c1` (stereo not drawn) the activity change, negative = inhibition was -7.78% (inactive).
With `COC(=O)c1[nH]c(C)c(/C(O)=C2\C(=O)C(=O)N(CCN3CCOCC3)C2c2cccnc2)c1C` (stereo not drawn) the activity change, negative = inhibition was -7.81% (inactive).
With `COC(=O)c1ccc(N2C(=O)CC(N3CCN(C(=O)c4ccco4)CC3)C2=O)cc1` (stereo not drawn) the activity change, negative = inhibition was -1.87% (inactive).
In the case of `C=C(Br)Cn1c(CCCC)nc2ccccc21`, the activity change, negative = inhibition is reported as 1.5% (inactive).
In the case of `O=S(CCc1ccncc1)Cc1ccccc1` (stereo not drawn), the activity change, negative = inhibition is reported as 26% (inactive).
With `Cc1cc(=O)oc(C)c1C(=O)NCCNC(=O)c1c(C)cc(=O)oc1C` the activity change, negative = inhibition was 6.33% (inactive).
For `CC12CN3CC(C)(CN(C1)C3c1ccc(Cl)cc1Cl)C2O` (stereo not drawn), the activity change, negative = inhibition was -12% (inactive).
With `COc1ccc2c(c1)[nH]c1c(=O)n(CCN(C)C)cnc12` the activity change, negative = inhibition was 15.2% (inactive).
With `CC1(C)Cc2c(C#N)c(SCc3nc4ccccc4[nH]3)nc(N3CCOCC3)c2CO1` the activity change, negative = inhibition was 8.62% (inactive).
In the case of `CSc1nc2sc3c(c2c(=O)[nH]1)CCC(C)C3` (stereo not drawn), the activity change, negative = inhibition is reported as -2.6% (inactive).
With `CSc1nc(C)cc(OCCNS(=O)(=O)c2cc(C)ccc2C)n1` the activity change, negative = inhibition was -2.9% (inactive).
For `Cn1ncc(N=Cc2ccccc2O)c1C(=O)N1CCOCC1`, the activity change, negative = inhibition was -6.4% (inactive).
With `COc1ccc(CNC(=O)[C@H](C)NC(=O)C2CCN(S(=O)(=O)c3ccc(C)cc3)CC2)cc1` the activity change, negative = inhibition was 0.0617% (inactive).
With `COc1ccc(CC(=O)n2c(CC#N)nc3ccccc32)cc1OC` the activity change, negative = inhibition was 10.4% (inactive).
With `Cc1nc2c(o1)CCc1ccccc1C2N1CCN(C)CC1` (stereo not drawn) the activity change, negative = inhibition was -82.4% (active).
In the case of `CCOC(=O)c1[nH]c2ccc(Br)cc2c1NC(=O)CCN1CCN(C(=O)OCC)CC1`, the activity change, negative = inhibition is reported as -25.7% (inactive).
For `O=C(NCc1ccccc1)c1ccc(=O)[nH]n1`, the activity change, negative = inhibition was -2.12% (inactive).
In the case of `Cn1c(=O)c2c(nc(NCc3ccc4c(c3)OCO4)n2Cc2ccccc2)n(C)c1=O`, the activity change, negative = inhibition is reported as 6.4% (inactive).
In the case of `O=C1[C@@H]2[C@H](C(=O)N1n1cnnc1)[C@H]1C=C[C@@H]2C1`, the activity change, negative = inhibition is reported as 1.6% (inactive).
For `COc1ccc(C2C(C#N)=C(N)Oc3cc(C)n(CCN4CCOCC4)c(=O)c32)cc1OC` (stereo not drawn), the activity change, negative = inhibition was 24.9% (inactive).
With `Cc1cc(C)n(CC(=O)n2nc(C)cc2C)n1` the activity change, negative = inhibition was -8.81% (inactive).
In the case of `Cc1ccc(-c2nn(CCC(=O)NCC3CCCO3)c(=O)c3ccccc23)cc1` (stereo not drawn), the activity change, negative = inhibition is reported as -7.06% (inactive).
For `O=C(O)CC(SCc1ccc(C(=O)O)o1)C(=O)O` (stereo not drawn), the activity change, negative = inhibition was -1.8% (inactive).
With `CC12CCC(C(=O)N(CCC#N)CCC#N)(CC1=O)C2(C)C` (stereo not drawn) the activity change, negative = inhibition was 18.9% (inactive).
In the case of `CN1CCc2c(sc3c2C(=O)NC(c2ccco2)N3)C1` (stereo not drawn), the activity change, negative = inhibition is reported as -3.54% (inactive).
With `Cc1cccc(C)c1N1C(=O)C2ON(c3ccccc3)C(c3ccncc3)C2C1=O` (stereo not drawn) the activity change, negative = inhibition was 11.5% (inactive).
For `CCCCSc1nnc(-c2ccc(NC(C)=O)cc2)n1C`, the activity change, negative = inhibition was 12.4% (inactive).
In the case of `CC(NC(=O)Nc1ncccn1)(C(F)(F)F)C(F)(F)F`, the activity change, negative = inhibition is reported as 1.67% (inactive).
For `CC(=O)OCC(=O)[C@H]1CC[C@H]2[C@@H]3CC=C4C[C@@H](O)CC[C@]4(C)[C@H]3CC[C@]12C`, the activity change, negative = inhibition was 4.8% (inactive).
For `O=c1[nH]c(CN(CCO)CCO)nc2c1C1(CCCCC1)Cc1ccccc1-2`, the activity change, negative = inhibition was 6.88% (inactive).
For `Cn1c(NCc2ccccc2)nc2c1c(=O)n(Cc1ccccc1)c(=O)n2C`, the activity change, negative = inhibition was -0.651% (inactive).
With `Cn1c2c(c(=O)n(C)c1=O)C(NC(=O)c1cccs1)(C(F)(F)F)C(=O)N2` (stereo not drawn) the activity change, negative = inhibition was 12.3% (inactive).

Assay: Stat Signaling Pathway (AID 446);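 also: ME-180 cervical cancer cells given 40 pM IL-6 alongside compound; SIE-controlled beta-lactamase reporter measured as 460/530 nm FRET emission ratio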
Conditions: ME-180 (cervical carcinoma) SIE beta-lactamase reporter, IL-6 stimulated, 5 h; at 17.2 µM (top of the series) unless noted
Method in brief: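 FRET read-out (405 nm excitation, 460/530 nm emission) of a beta-lactamase reporter under a STAT-inducible element in ME-180 cervical carcinoma cells. Cells with compound receive 40 pM IL-6 for 5 h. Values are normalised to AC90 stimulation and AC90 JAK-inhibitor controls.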
With `Cc1ccc(-n2ncc3c(NCCCN4CCCC4=O)ncnc32)c(C)c1` the activity, negative = inhibition was 9.31% (inactive).
With `CCOC(=O)c1cc(C)n(-c2ccc(OC)c(OC)c2)c1C` the activity, negative = inhibition was -14.1% (inactive).
In the case of `CCNC(=O)N(C(=O)NCC)n1c(C)nnc1C`, the activity, negative = inhibition is reported as 12.4% (inactive).
With `COc1ccc(/C(O)=C2/C(=O)C(=O)N(CCCN(C)C)C2c2ccco2)cc1Cl` (stereo not drawn) the activity, negative = inhibition was 4.09% (inactive).
For `Cc1cc(=O)oc(C)c1C(=O)NCCC1=CCCCC1`, the activity, negative = inhibition was 2.06% (inactive).
For `CCCC(CCC(=O)Nc1ccc(C(=O)OC)cc1)C(=O)O` (stereo not drawn), the activity, negative = inhibition was 11.7% (inactive).
In the case of `c1ccc(-n2c(Cc3cccnc3)nc3cnccc32)cc1`, the activity, negative = inhibition is reported as 6.69% (inactive).
In the case of `COc1cccc(C2/C(=C(/O)c3cnn(-c4ccccc4)c3C)C(=O)C(=O)N2CCN(C)C)c1` (stereo not drawn), the activity, negative = inhibition is reported as -11.2% (inactive).
With `COC(=O)c1[nH]c(C)c(/C(O)=C2\C(=O)C(=O)N(CCN3CCOCC3)C2c2cccnc2)c1C` (stereo not drawn) the activity, negative = inhibition was 2.79% (inactive).
With `COC(=O)c1ccc(N2C(=O)CC(N3CCN(C(=O)c4ccco4)CC3)C2=O)cc1` (stereo not drawn) the activity, negative = inhibition was 0.889% (inactive).
With `C=C(Br)Cn1c(CCCC)nc2ccccc21` the activity, negative = inhibition was 4.16% (inactive).
With `O=S(CCc1ccncc1)Cc1ccccc1` (stereo not drawn) the activity, negative = inhibition was 2.34% (inactive).
In the case of `Cc1cc(=O)oc(C)c1C(=O)NCCNC(=O)c1c(C)cc(=O)oc1C`, the activity, negative = inhibition is reported as 6.54% (inactive).
With `CC12CN3CC(C)(CN(C1)C3c1ccc(Cl)cc1Cl)C2O` (stereo not drawn) the activity, negative = inhibition was 3.23% (inactive).
In the case of `COc1ccc2c(c1)[nH]c1c(=O)n(CCN(C)C)cnc12`, the activity, negative = inhibition is reported as 8.04% (inactive).
With `CC1(C)Cc2c(C#N)c(SCc3nc4ccccc4[nH]3)nc(N3CCOCC3)c2CO1` the activity, negative = inhibition was -16.1% (inactive).
With `CSc1nc2sc3c(c2c(=O)[nH]1)CCC(C)C3` (stereo not drawn) the activity, negative = inhibition was 8.48% (inactive).
With `CSc1nc(C)cc(OCCNS(=O)(=O)c2cc(C)ccc2C)n1` the activity, negative = inhibition was 1.66% (inactive).
For `Cn1ncc(N=Cc2ccccc2O)c1C(=O)N1CCOCC1`, the activity, negative = inhibition was -4.13% (inactive).
With `COc1ccc(CNC(=O)[C@H](C)NC(=O)C2CCN(S(=O)(=O)c3ccc(C)cc3)CC2)cc1` the activity, negative = inhibition was 2.4% (inactive).
In the case of `COc1ccc(CC(=O)n2c(CC#N)nc3ccccc32)cc1OC`, the activity, negative = inhibition is reported as -5.7% (inactive).
With `Cc1nc2c(o1)CCc1ccccc1C2N1CCN(C)CC1` (stereo not drawn) the activity, negative = inhibition was 3.94% (inactive).
With `CCOC(=O)c1[nH]c2ccc(Br)cc2c1NC(=O)CCN1CCN(C(=O)OCC)CC1` the activity, negative = inhibition was -26.2% (inactive).
For `O=C(NCc1ccccc1)c1ccc(=O)[nH]n1`, the activity, negative = inhibition was 5.54% (inactive).
In the case of `Cn1c(=O)c2c(nc(NCc3ccc4c(c3)OCO4)n2Cc2ccccc2)n(C)c1=O`, the activity, negative = inhibition is reported as -25% (inactive).
For `O=C1[C@@H]2[C@H](C(=O)N1n1cnnc1)[C@H]1C=C[C@@H]2C1`, the activity, negative = inhibition was 3.44% (inactive).
With `COc1ccc(C2C(C#N)=C(N)Oc3cc(C)n(CCN4CCOCC4)c(=O)c32)cc1OC` (stereo not drawn) the activity, negative = inhibition was 6.24% (inactive).
For `Cc1cc(C)n(CC(=O)n2nc(C)cc2C)n1`, the activity, negative = inhibition was 8.01% (inactive).
In the case of `Cc1ccc(-c2nn(CCC(=O)NCC3CCCO3)c(=O)c3ccccc23)cc1` (stereo not drawn), the activity, negative = inhibition is reported as 4.3% (inactive).
For `O=C(O)CC(SCc1ccc(C(=O)O)o1)C(=O)O` (stereo not drawn), the activity, negative = inhibition was 0.837% (inactive).
For `CC12CCC(C(=O)N(CCC#N)CCC#N)(CC1=O)C2(C)C` (stereo not drawn), the activity, negative = inhibition was 6.43% (inactive).
With `CN1CCc2c(sc3c2C(=O)NC(c2ccco2)N3)C1` (stereo not drawn) the activity, negative = inhibition was 23.6% (inactive).
With `Cc1cccc(C)c1N1C(=O)C2ON(c3ccccc3)C(c3ccncc3)C2C1=O` (stereo not drawn) the activity, negative = inhibition was -5.83% (inactive).
With `CCCCSc1nnc(-c2ccc(NC(C)=O)cc2)n1C` the activity, negative = inhibition was 0.987% (inactive).
In the case of `CC(NC(=O)Nc1ncccn1)(C(F)(F)F)C(F)(F)F`, the activity, negative = inhibition is reported as -5.56% (inactive).
For `CC(=O)OCC(=O)[C@H]1CC[C@H]2[C@@H]3CC=C4C[C@@H](O)CC[C@]4(C)[C@H]3CC[C@]12C`, the activity, negative = inhibition was -2.21% (inactive).
In the case of `O=c1[nH]c(CN(CCO)CCO)nc2c1C1(CCCCC1)Cc1ccccc1-2`, the activity, negative = inhibition is reported as -8.23% (inactive).
With `Cn1c(NCc2ccccc2)nc2c1c(=O)n(Cc1ccccc1)c(=O)n2C` the activity, negative = inhibition was -21.1% (inactive).
For `Cn1c2c(c(=O)n(C)c1=O)C(NC(=O)c1cccs1)(C(F)(F)F)C(=O)N2` (stereo not drawn), the activity, negative = inhibition was 5.6% (inactive).
